Laboratory results from PubChem BioAssay AID2599 (Sanford-Burnham Center for Chemical Genomics, 2010).
The campaign covered roughly 330,000 compounds. About 5,800 (1.8%) were called active. For the sample, actives were picked, then their nearest neighbours and some compounds at random. A number with no mark means an inactive call.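 How the source made its calls: active means inhibition above about 50% at the single tested dose (limit read from the data); inactive means the rest.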

Target: Sentrin-specific protease 6 (Homo sapiens) (UniProt Q9GZR1)
Assay: inhibition of human SENP6 catalytic domain – biochemical, luminescence, uHTS, primary screen (AID 2599);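 further: plate controls were DMSO wells with enzyme for no effect and DMSO wells lacking enzyme for full effect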
Details: Recombinant SENP6 catalytic domain, aminoluciferin luminescence; at 10 µM; stronger effect = higher value

Sentrin-specific protease 6 (Homo sapiens), sequence (Q9GZR1 628-1112 limits assumed): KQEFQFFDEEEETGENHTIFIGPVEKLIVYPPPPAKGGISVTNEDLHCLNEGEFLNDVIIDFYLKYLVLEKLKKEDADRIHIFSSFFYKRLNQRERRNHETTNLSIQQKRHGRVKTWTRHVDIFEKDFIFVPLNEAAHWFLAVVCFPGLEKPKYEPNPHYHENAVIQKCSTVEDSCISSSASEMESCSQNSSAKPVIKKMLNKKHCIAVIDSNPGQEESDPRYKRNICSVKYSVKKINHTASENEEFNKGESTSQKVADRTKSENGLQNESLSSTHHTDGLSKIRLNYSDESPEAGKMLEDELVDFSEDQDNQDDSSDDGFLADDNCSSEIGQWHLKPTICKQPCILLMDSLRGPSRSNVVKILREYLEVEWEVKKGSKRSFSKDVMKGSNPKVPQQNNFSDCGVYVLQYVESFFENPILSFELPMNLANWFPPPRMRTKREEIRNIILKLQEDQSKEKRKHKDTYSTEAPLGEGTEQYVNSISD

COCCn1nnnc1C(c1cc2ccc(OC)cc2[nH]c1=O)N1CCc2ccccc2C1 (stereo not drawn) was tested, and the inhibition was 72.7% (active).
With COc1ccc(/C=C2/SC(=O)N(CCCCCC(=O)Nc3ccccc3C(=O)O)C2=S)cc1 the inhibition was 63.7% (active).
With N=c1c2c3c(sc2nc2n1CCCCC2)CCCC3 the inhibition was 64.2% (active).
For Cc1cc(NC(=O)Nc2ccccc2[N+](=O)[O-])no1, the inhibition was 54% (active).
In the case of Cc1ccc(N/C=C/C(=O)c2ccccc2)cc1C, the inhibition is reported as 95.8% (active).
For COc1ccc(C(=O)/C=C/Nc2ccccn2)cc1, the inhibition was 97.2% (active).
CCOc1ccc(N/C=C/C(=O)c2ccccc2)cc1 was tested, and the inhibition was 94.4% (active).
With COc1ccc(C2=Nc3cc(C)ccc3OC2)cc1 the inhibition was 81.7% (active).
For Cc1ccc2cc3cc(C(=O)N4CCCCCC4)oc3nc2c1, the inhibition was 57.1% (active).
Cc1cc(C(=O)N/N=C/c2ccc(N3CCOCC3)cc2)c(C)o1 was tested, and the inhibition was 84.3% (active).
CC(=C/c1ccccc1)/C=N/NC(=O)c1cc(C)oc1C was tested, and the inhibition was 90.1% (active).
In the case of Cc1cc(C(=O)N/N=C\C(Br)=C\c2ccccc2)c(C)o1, the inhibition is reported as 54.2% (active).
With C/C(=N\NC(=O)c1ccc(C)cc1)C1C(=O)c2ccccc2C1=O the inhibition was 92.3% (active).
CCCCSc1nnc(-c2ccc(C)cc2)o1 was tested, and the inhibition was 50.8% (active).
In the case of Fc1ccccc1-c1cc2cc3c(cc2cn1)OCO3, the inhibition is reported as 75.8% (active).
O=c1c(-c2ccccc2)coc2cc(O)ccc12 was tested, and the inhibition was 60.4% (active).
With COc1ccc(-n2nnnc2-c2nc3ccccc3s2)cc1 the inhibition was 54.6% (active).
In the case of COc1cccc(C(=O)Nc2ccc(NC(=O)c3ccco3)cn2)c1, the inhibition is reported as 64.1% (active).
In the case of COc1ccccc1C(=O)Nc1ccc(NC(=O)c2ccco2)c(C)c1, the inhibition is reported as 66.3% (active).

Going from COc1ccc(OC)c(C(c2nnnn2C(C)(C)C)N2CCc3ccccc3C2)c1 (stereo not drawn) to COc1ccc(-n2nnnc2CNC(=O)c2ccc3ccccc3c2)cc1, the inhibition falls from -3.29% to -6.42%.

Going from CCOc1ccc2[nH]c(=O)c(C(c3nnnn3CCOC)N3CCOCC3)cc2c1 (stereo not drawn) to CCOc1ccc(OCC)c(NC(=O)CSc2nnc(Cn3cnc4ccccc43)n2C)c1, the inhibition falls from 7.39% to 3.46%.

First: O=c1cc(Cl)c2ccccc2n1-c1ccccc1
Second: O=C(Nn1c(-c2ccc(Cl)cc2)nc2ccccc2c1=O)c1cccnc1Cl
The inhibition of the first is lower: -18.3% for the first, 1.41% for the second.

Compared with CCNC(=O)NNC(=O)C1CC(c2cccs2)=NO1 (stereo not drawn), O=C(Nc1ccc(NC(=O)c2cccs2)cn1)c1ccco1 is higher in inhibition: -11.1% for the first, 22% for the second.

Compared with Cc1cc(C)cc(NC(=O)N(C)Cc2ccccc2)c1, Cc1c(NC(=O)CSCc2ccccc2)cccc1C(=O)O is higher in inhibition: -7.22% for the first, 9.84% for the second.

Compared with CN1CCNC(=O)C1CC(=O)N1CC=C(c2ccc(F)cc2)CC1 (stereo not drawn), Cc1ccc2c(c1)N(C(=O)CCC(=O)N1CCc3ccccc3C1)CCO2 is higher in inhibition: 4.55% for the first, 10.2% for the second.

First: COc1ccc(/C=C2\SC(=O)N(CCC(=O)NCCCn3ccnc3)C2=O)cc1
Second: COc1ccc(/C=C2\SC(=O)N(CCC(=O)NC3CCS(=O)(=O)C3)C2=O)cc1 (stereo not drawn)
The inhibition of the first is higher: 15.6% for the first, 12.7% for the second.

Going from Oc1ccc(CNc2ccccc2O)cc1 to O=C(/C=C/NCc1ccc(F)cc1)c1ccccc1, the inhibition falls from 17.3% to -0.568%.

Going from CCOC(=O)C1(Cc2ccccc2C)CCCN(C(=O)CCc2c(C)noc2C)C1 (stereo not drawn) to CCC(C)CN1CCC(CO)(Cc2ccccc2Cl)CC1 (stereo not drawn), the inhibition falls from 9.37% to 8.24%.

First: CC1(C)Cc2c(sc3nc4n(c(=N)c23)CCCCC4)CO1
Second: N=c1c2c3c(sc2ncn1N)CCCCC3
The inhibition of the first is higher: -4.65% for the first, -21.7% for the second.

Going from CC(OC(=O)CCc1nc(=O)c2ccccc2n1C)C(=O)NCc1ccc2c(c1)OCO2 (stereo not drawn) to O=C(CN1CCN(c2ccccc2F)CC1)c1ccc2c(c1)OCO2, the inhibition rises from -15.7% to -2.86%.

First: Cc1cc(NC(=O)COc2ccc([N+](=O)[O-])cc2)no1
Second: Cc1cc(NC(=O)c2ccccc2C)no1
The inhibition of the first is lower: -2.83% for the first, -1.58% for the second.

Going from Nc1ccn(CC(=O)N2CCN(c3ccccn3)CC2)c(=O)n1 to Cc1ccc2nc(N3CCN(C(=O)c4ccco4)CC3)sc2c1, the inhibition falls from -3.83% to -9.94%.

First: CC(C)C(=O)NC(NC(=S)NC1CCS(=O)(=O)C1)C(Cl)(Cl)Cl (stereo not drawn)
Second: COc1ccc(C(C)NC(=S)NC2CCCCC2)cc1OC (stereo not drawn)
The inhibition of the first is lower: -19.9% for the first, -13.2% for the second.

Compared with CC(=O)Nc1ccc(/C=C/C(=O)c2ccccc2)cc1, CC(=O)Nc1ccc(S(=O)(=O)NNC(=O)CCc2ccccc2)cc1 is higher in inhibition: -17% for the first, -9.47% for the second.

First: CCOc1ccc(NC(=S)N2CCC(NC(=O)c3ccccc3)CC2)cc1
Second: CNC(=O)C1CC(=O)N(c2ccc(OCC(=O)Nc3ccccc3C)cc2)C1 (stereo not drawn)
The inhibition of the first is lower: -17.6% for the first, -8.41% for the second.

First: CCOc1ccc(N/C=C/C(=O)c2cc(OC)c(OC)c(OC)c2)cc1
Second: COc1ccc(N2C(=O)CCC(C(=O)Nc3ccccn3)C2c2ccc(OC)c(OC)c2)cc1 (stereo not drawn)
The inhibition of the first is lower: -7.87% for the first, -4.43% for the second.

First: Cc1cc(N/C=C\C(=O)c2ccc(Cl)c(Cl)c2)no1
Second: Cc1ccc(-c2cc(C(=O)N/N=C/C=C/c3ccccc3)n[nH]2)o1
The inhibition of the first is lower: -3.41% for the first, 1.41% for the second.

Compared with C[C@H](NC(=O)C1CC(=O)N(c2ccc3c(c2)OCCO3)C1)C(=O)N1CCC(C(=O)O)CC1 (stereo partly drawn), COC(=O)c1cccc(C(=O)N2CCCC(Nc3ccc4c(c3)OCCO4)C2)c1 (stereo not drawn) is higher in inhibition: -10.8% for the first, 8.68% for the second.

Compared with CC1CCC(CN2CCN=C2N(C)C)CC1 (stereo not drawn), Cc1ccccc1C(OCCN(C)C)C1CCCCC1 (stereo not drawn) is higher in inhibition: -19.7% for the first, -10.8% for the second.

Going from Cc1ccc(C(=O)NNC2=Nc3cc([N+](=O)[O-])ccc3OC2)cc1 to Cc1ccc(C(=O)N/C(=C/c2cccnc2)C(=O)O)cc1, the inhibition rises from -18.4% to -4.97%.

Going from COc1ccc(C2=NOC(COC(=O)c3ccc4ccccc4n3)C2)cc1 (stereo not drawn) to COc1ccc(C2=NN(c3nc4ccccc4s3)C(=O)C2)cc1, the inhibition rises from -7.77% to 2.49%.

Compared with CCOCCN(C=O)c1cccc(OC)c1, CCOC(=O)CSc1nnc(-c2cccc(Br)c2)o1 is higher in inhibition: -10.1% for the first, -8.5% for the second.

First: O=C(COC(=O)c1n[nH]c2ccccc12)Nc1ccccc1Br
Second: CCCn1nc(C(=O)OCc2nc(N)nc(Nc3ccccc3C)n2)c2ccccc2c1=O
The inhibition of the first is lower: -4.53% for the first, -0.795% for the second.

First: COc1cc(/C=C/C(=O)OCC(=O)N2CCOCC2)ccc1OCC#N
Second: CCN(CC)c1ccc(C(=O)N/N=C/c2ccc(N3CCOCC3)cc2)cc1
The inhibition of the first is higher: 2.81% for the first, -7.9% for the second.

First: COc1ccc(N2C(=O)C(O)C2c2ccc(C)cc2)cc1 (stereo not drawn)
Second: COc1ccc(OCC(=O)Nc2ccc(NC(=O)c3ccco3)c(C)c2)cc1
The inhibition of the first is higher: -8.14% for the first, -34.6% for the second.

First: Cc1cc(C)cc(NC(=O)N2CCCCCCC2)c1
Second: CC(Sc1ccccc1F)C(=O)Nc1cccc(S(=O)(=O)N2CCOCC2)c1 (stereo not drawn)
The inhibition of the first is lower: -8.39% for the first, -4.45% for the second.

Compared with OCCC#Cc1ccc(CN2CCN(Cc3ccsc3)C(CCO)C2)cc1 (stereo not drawn), CC(C)OCCCNC(=O)c1ccc(C2SCC(=O)N2Cc2ccco2)cc1 (stereo not drawn) is higher in inhibition: -21.1% for the first, -6.37% for the second.

Going from CC(C)c1cc(C(=O)N/N=C/C(Br)=C/c2ccccc2)n[nH]1 to C=CCC(C(=O)c1ccccc1)[N+](C)(C)CC=C (stereo not drawn), the inhibition falls from 2.83% to -7.76%.

Going from O=C(NN=Cc1ccc(N2CCOCC2)cc1)c1cc2ccccc2cc1O to O=C(CCN1CCc2ccccc2C(O)(c2ccccc2)C1)c1ccc2c(c1)OCCO2 (stereo not drawn), the inhibition falls from -12.9% to -26.4%.

Going from COc1ccc(C/C(C)=N/NC(=O)c2cc(C)oc2C)cc1 to Cc1cc(C(=O)NNC(=O)c2ccccc2O)c(C)o1, the inhibition rises from -24.2% to 0.955%.

Going from CN1CCN(C(=O)/C(=C\c2cccs2)NC(=O)c2cccs2)CC1 to O=C(c1cccs1)N1CCC(c2nc3ccccc3s2)CC1, the inhibition rises from -14.6% to 5.91%.

Going from Nc1c(N(CCCO)C(=O)C2CCCC2)c(=O)[nH]c(=O)n1Cc1ccccc1 to Cc1cnc(CN(C)C(=O)C2CCC(=O)N(CCc3cccc(F)c3)C2)[nH]1 (stereo not drawn), the inhibition rises from -9.42% to 13.7%.

Going from O=C(Cc1ccccc1)Nc1c(Cl)ccc2nsnc12 to Cc1ccccc1NC(=O)CSc1ccc2nnc(-c3ccccn3)n2n1, the inhibition rises from -21.2% to -3.48%.

Going from C/C(=N\NC(=O)CNC(=O)C(c1ccccc1)c1ccccc1)c1ccc(C)cc1 to Cc1ccc(C(=O)COc2cccc(NC(=O)c3ccco3)c2)cc1, the inhibition falls from 7.95% to -16.4%.

Going from C=C1c2c(Cl)ccc(O)c2C(O)=C2C(=O)[C@]3(O)C(O)=C(C(N)=O)C(=O)[C@@H](N(C)C)[C@@H]3[C@@H](O)C12 (stereo partly drawn) to COC(=O)c1scc(C)c1NC(=O)CSc1ccc(Cl)cc1, the inhibition falls from 1.61% to -3.94%.

Compared with CCOC(=O)CSc1nnc(-c2ccc([N+](=O)[O-])cc2)o1, CCc1ccc(Oc2coc3cc(O)ccc3c2=O)cc1 is higher in inhibition: 2.93% for the first, 14% for the second.

Going from O=S(=O)(c1ccc(Br)cc1)N1CCC(c2nc3ccccc3[nH]2)CC1 to COC(=O)Cc1ccc(N(Cc2ccccc2F)S(=O)(=O)c2ccc(Br)cc2)cc1, the inhibition falls from -3.25% to -6.45%.

First: O=C(c1ccco1)N1CCN(C(=O)c2cc(-c3ccccc3F)no2)CC1
Second: Cc1cc(NC(=O)c2ccc(F)cc2)ccc1NC(=O)c1ccco1
The inhibition of the first is lower: 4.97% for the first, 43.7% for the second.

CC(C)CN(Cc1c(O)ccc2c(=O)c(-c3ccccc3)coc12)CC(C)C was tested, and the inhibition was -12.1%.
